Source: PubChem BioAssay (NCI)
Where “and” joins values, the source holds several entries; their conditions need not be identical. Equal entries are not always repeated. This is part of a sample that, as a whole, favours compounds with a hit. Of some 83,000 tested, about 20% had one in any assay.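 In brief: 96-well plates, 48 h treatment, single concentration, percent growth endpoint.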 Unmarked numbers belong to inactive results. Calls of active or inactive are those of the source. The calls were made as follows: active = growth percent below 10; inactive = the rest.

System: HL-60(TB) leukemia
Assay: NCI-60 one-dose screen, 48 h (100 = growth as untreated, 0 = no growth, -100 = all killed)
Details: 10 µM unless noted

| SMILES | growth |
| --- | --- |
| CC(=O)Nc1ccc(S(=O)(=O)Nc2cccc(-c3nc(-c4ccc(NC(=O)c5cccnc5)cc4Cl)no3)c2)cc1 | 24% |
| CC(=O)OC1CC2C(C)(C)OC3CC(=O)OCC32C2CCC3(C)C(=CCC3c3ccoc3)C12C (stereo not drawn) | 116% |
| CCCCCCCCn1ccc2cc(NC(=O)Cn3cc(CN4CCCCC4)nn3)ccc21 | -18.7% (active) |
| COc1cc(CNC(=O)/C=C/C=C/c2ccc3c(c2)OCO3)ccc1OCc1cn(-c2ccc(C)c(C)c2)nn1 | 84.4% |
| CC(=O)Nc1ccc(O)cc1 | 88.3% and 74.2% |
| COc1ccc(Cn2c(NCCN=C(N)N)nc(=O)n(Cc3ccc(F)cc3)c2=O)cc1 | 94.1% and 96.9% |
| COc1ccc(C2=NN(C(C)=O)C(c3cc(OC)c(OC)c(OC)c3)C2)cc1 (stereo not drawn) | 95.2% |
| COC1C[C@H](O[C@@H]2C[C@H](O[C@@H]3C[C@H](O[C@@H]4C(=O)c5c(cc6cc(O[C@H]7C[C@@H](O[C@H]8C[C@@H](O)[C@H](O)C(C)O8)[C@H](O)C(C)O7)c(C)c(O)c6c5O)C[C@H]4C(OC)C(=O)[C@@H](O)[C@@H](C)O)OC(C)[C@H]3O)OC(C)[C@@H]2O)OC(C)[C@@H]1O (stereo partly drawn) | -0.253% (active) |
| COc1ccc2occ(C3=C(c4c[nH]c5ccccc45)C(=O)N(O)C3=O)c2c1 | 97.3% |
| CCCCc1ccc(Nc2ccc(Nc3ccc(CCCC)cc3S(=O)(=O)O)c3c2C(=O)c2ccccc2C3=O)c(S(=O)(=O)O)c1 | 96% |
| CC(C)Sc1ncnc2nc[nH]c12 | 95% |
| O=C1CCC(=O)N1CC1CC2CCC1C2 (stereo not drawn) | 128% and 97.8% |
| Cc1nnc(/N=C2\NC(=O)/C(=C/c3ccc(N(C)C)cc3)S2)s1 | 99.6% |
| CC1(O)CC(c2nc(-c3ccc4ccc(-c5ccccc5)nc4c3)c3c(N)nccn23)C1 (stereo not drawn) | 17.5% |
| C/C(=N\NC(N)=S)c1nc2ccc(Cl)cc2[nH]1 | 29.5% |
| COc1ccc(C2C(C#N)=C(N)Oc3c2ccc2ccccc32)cc1 (stereo not drawn) | 22.9% |
| Cc1cn(-c2cc(C(=O)Nc3cccc(C#Cc4cccc5[nH]nc(N)c45)c3)cc(C(F)(F)F)c2)cn1 | 25.1% |
| COc1cccc2nc(Nc3cccc(NC(=O)c4cc(N5CCOCC5)cc(C(F)(F)F)c4)c3)ccc12 | 93.5% |
| Cc1ccc(N2CCN(C(C)C(N)=O)CC2)cc1 (stereo not drawn) | 158% |
| NC1=NC(c2ccccc2)C2=C(N1)/C(=C/c1ccccc1)CCC2 (stereo not drawn) | 80.7% |
| CC12CCC3c4ccccc4CCC3(CO1)C2 (stereo not drawn) | 87.7% |
| C#COc1cccc(Nc2c(C#N)cnc3ncc(NC(=O)CCl)cc23)c1 | 19.6% [6.25 µM] |
| O=C(/C=C/c1ccc(Cl)cc1)c1ccc(O)c(CN2CCN(c3cc4c(cc3F)c(=O)c(C(=O)O)cn4C3CC3)CC2)c1 | 51.5% |
